The source made the active and inactive calls. Rule for the calls: active = hit-call score of the fitted dose curve at least 0.9, where 1 is the maximum; inactive = score below 0.9.
Molecular target: Hepatocyte nuclear factor 3-beta (Homo sapiens) (UniProt Q9Y261)
Assay: ATG_FoxA2_CIS: Attagene CIS-FACTORIAL HepG2 Assay for human Forkhead box A2 (FOXA2) (AID 2282942)
Details: HepG2 cis-reporter transcription factor activity, 24 h; actives raise or lower the signal
Procedure: ATG_CIS is a cell-based, multiplexed-readout assay that uses HepG2, a human liver cell line, with measurements taken at 24 hours after chemical dosing in a 24-well plate.ATG_FoxA2_CIS is one of 52 assay component(s) measured or calculated from the ATG_CIS assay. It is designed to make measurements of mRNA induction, a form of inducible reporter, as detected with fluorescence intensity signals by Reverse transcription polymerase chain reaction (RT-PCR) and Capillary electrophoresis technology.Data from the assay component ATG_FoxA2_CIS was analyzed into 1 assay endpoint. This assay endpoint, ATG_FoxA2_CIS, was analyzed with bidirectional fitting relative to DMSO as the negative control and baseline of activity. Using a type of inducible reporter, measures of mRNA for gain or loss-of-signal activity can be used to understand the reporter gene at the transcription factor-level as they relate to the gene FOXA2. Furthermore, this assay endpoint can be referred to as a primary readout, because this assay has produced multiple assay endpoints where this one serves a reporter gene function. To generalize the intended target to other relatable targets, this assay endpoint is annotated to the dna binding intended target family, where the subfamily is forkhead box protein.
Human liver HepG2 cells are transiently transfected with multiple reporter transcription units (MRTUs) in 6-well plates using FuGene 6 reagent (Roche; 3 ml FuGene/1 mg DNA). The MRTU constructs are regulated by a cis-regulating element (promoter). […] A major difference between the CIS and TRANS system is that in CIS activities of endogenous TFs are measured, whereas the TRANS assay evaluates changes in activities of exogenous, chimeric NR-Gal4 proteins. […] At the end of 24 hour incubation, total RNA was isolated using TriZol reagent (Invitrogen). The isolated RNA is then reverse-transcribed using oligo(dT) primer and Mo-MLV reverse transcriptase (Invitrogen) with DNAse I (Ambion) treatment for 30 min. The one-tenth of the produced cDNA was amplified by PCR using Taq DNA polymerase (Invitrogen) and two reporter sequence-specific primers. The PCR products were fluorescently labeled by primer extension with 6-arboxyfluorescein (6-FAM) 5'-labeled reporter sequence-specific primer (2 min at 95 C, 20 s at 68 C and 10 min at 72 C) and these products were digested with 5U of HpaI (New England Biolabs) for 2h at 37 C. The fragments were purified using Qiaquick PCR columns (Qiagen), analyzed on an ABI 3130xL genetic analyzer (Applied Biosystems) with peak positions identified by using a set of X-rhodamine (ROX)-labeled MapMarker1000 molecular weight standards (BioVentures). The raw capillary electrophoresis data was processed using Attagraph software (Attagene).

Sequence of Hepatocyte nuclear factor 3-beta (Homo sapiens) (Q9Y261 whole entry, looked up): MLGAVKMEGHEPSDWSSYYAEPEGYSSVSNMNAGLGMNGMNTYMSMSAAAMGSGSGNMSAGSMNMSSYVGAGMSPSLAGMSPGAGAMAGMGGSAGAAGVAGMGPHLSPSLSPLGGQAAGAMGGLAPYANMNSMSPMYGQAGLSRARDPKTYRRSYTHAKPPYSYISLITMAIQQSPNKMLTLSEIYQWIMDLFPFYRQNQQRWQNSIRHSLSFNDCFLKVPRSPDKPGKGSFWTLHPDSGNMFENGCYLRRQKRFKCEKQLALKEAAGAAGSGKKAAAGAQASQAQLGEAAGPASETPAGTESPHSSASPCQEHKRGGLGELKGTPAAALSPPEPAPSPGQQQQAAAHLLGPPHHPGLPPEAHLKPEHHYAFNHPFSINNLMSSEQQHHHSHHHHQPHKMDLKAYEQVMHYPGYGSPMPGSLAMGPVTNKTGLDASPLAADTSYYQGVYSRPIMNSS

Structure (SMILES)	outcome
CC(C)Nc1ccc(Nc2ccccc2)cc1	inactive
O=[N+]([O-])c1cc(Cl)ccc1Cl	inactive
CCOP(=S)(OCC)SCSCC	inactive
Nc1ccc(Sc2ccc(N)cc2)cc1	inactive
CCCN(CCC)c1c([N+](=O)[O-])cc(C(C)C)cc1[N+](=O)[O-]	inactive
OCC1CO1 (stereo not given)	inactive
O=C(O)C(F)(F)OC(F)(F)C(F)(F)OC(F)(F)F	inactive
CC(Cl)(Cl)C(=O)O	inactive
CN(C)C(=O)Cl	inactive
[N-]=[N+]=[N-]	inactive
CCOP(=O)(O)C(N)=O	inactive
Cc1ccc([N+](=O)[O-])cc1C	inactive
Clc1ccc(Oc2ccccc2)cc1	inactive
O=[N+]([O-])c1ccccc1	inactive
O=C(O)C(F)(F)C(F)(F)C(=O)O	inactive
CCOP(=S)(NC(C)C)Oc1ccccc1C(=O)OC(C)C (stereo not given)	inactive
c1ccc2c(c1)Nc1ccccc1S2	inactive
O=C(O)C=CC(F)(C(F)(F)F)C(F)(F)F	inactive
O=c1ssc(Cl)c1Cl	inactive
Cc1cc(C)c(C(=O)P(=O)(c2ccccc2)c2ccccc2)c(C)c1	inactive

Structure (SMILES)	outcome
CC(C)(C)c1ccccc1OP(=O)(Oc1ccccc1)Oc1ccccc1	inactive
CCN(CC)c1ccccc1	inactive
Cc1c([N+](=O)[O-])cc2c(c1[N+](=O)[O-])C(C)(C)CC2(C)C	inactive
CCC1(c2ccccc2)C(=O)N=C(O)NC1=O (stereo not given)	inactive
O=c1[nH]c2ccccc2c(=O)o1	inactive
Oc1ccc(I)cc1	inactive
CCC(C)(C)c1ccc(O)cc1	inactive
Cc1ccc(N)cc1N	inactive
COP(=O)(O)OC	inactive
Cc1ccc(C(=O)Cl)cc1	inactive
N#Cc1ccc(O)cc1	inactive
Nc1ccc([N+](=O)[O-])cc1Cl	inactive
CC(=O)c1ccc(-c2ccccc2)cc1	inactive
C=C(C)C(=O)OCC1CO1 (stereo not given)	inactive
C=CC(=O)OCC(F)(F)C(F)F	inactive
CC(C)(C)OOC(C)(C)C	inactive
CC(C)(C)N(NC(=O)c1ccc(Cl)cc1)C(=O)c1ccccc1	inactive
O=C(O)C(F)(F)OC(F)(F)C(F)(F)OC(F)(F)C(=O)O	inactive
CCCCCCCc1ccc(O)cc1	inactive
CCOP(=S)(OCC)SCn1nnc2ccccc2c1=O	inactive

Source: PubChem BioAssay (EPA / NIEHS)
